{"source": "PubChem BioAssay (NCI)", "note": "Compounds without any hit were thinned out: in the full panel of roughly 83,000, 20% have a hit.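 96-well plates, one dose, 48 hours. Percent growth reported; active if below 10.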 Unmarked numbers belong to inactive results. Calls of active or inactive are those of the source.", "data": [{"system": "786-0 renal", "experiment": "NCI-60 one-dose screen, 48 h (100 = growth as untreated, 0 = no growth, -100 = all killed)", "settings": "10 µM unless noted", "values": [{"smiles": "COc1ccc2c(c1)c(-c1nc(-c3c[nH]c4ncccc34)cs1)cn2CCO", "growth": "59.5%"}, {"smiles": "O=C(NNC(=O)c1ccc(NC(=O)c2ccccn2)cc1)Nc1ccc2ccccc2c1", "growth": "111%"}, {"smiles": "COc1ccc(/C=C/C(=O)c2cc(OC)c(OC)c(OC)c2)cc1OCC(=O)Nc1nc2ccc(OC(F)(F)F)cc2s1", "growth": "58.9%"}, {"smiles": "O=C(CN1CCCCCC1)Nc1nc2ccc(NCc3ccc(Cl)cc3)cc2s1", "growth": "104%"}, {"smiles": "CCCCCCCCCCCCCCCCCCOc1ccccc1CC(=O)NCC[N+]1(C)CCCCC1", "growth": "74.2%"}, {"smiles": "COc1cc(-c2nc3sccn3c2-c2ccnc(NCCNS(=O)(=O)c3ccc(Cl)cc3)n2)ccc1F", "growth": "61.8%"}, {"smiles": "S=c1nc2oc(-c3ccccc3)c(-c3ccccc3)c2c(/N=C\\c2ccco2)[nH]1", "growth": "97%"}, {"smiles": "O=C1Nc2ccccc2/C1=C\\c1c[nH]c2ccc(Br)cc12", "growth": "109%"}, {"smiles": "COc1ccc(Nc2ncccc2/C=C/C(=O)c2cc(OC)c(OC)c(OC)c2)cc1", "growth": "-64.2% (active)"}, {"smiles": "COc1cc(OC)c(/C=C/C(=O)c2c(O)cc(OC)c(C3CCN(C)CC3)c2OC)c(OC)c1", "growth": "-97.7% (active)"}, {"smiles": "N#Cc1c(-c2ccccc2)nc(SCc2nnc(-c3ccc(Cl)cc3)o2)[nH]c1=O", "growth": "89.2%"}, {"smiles": "CC(=O)ON1CCCC(P(=O)(OCCSC(=O)C(C)(C)C)OCCSC(=O)C(C)(C)C)C1=O", "note": "(stereo not drawn)", "growth": "19.1%"}, {"smiles": "COc1cccc(CCNc2ncnc3c2ncn3Cc2nnc3c4ccccc4c(Cl)nn23)c1", "growth": "57.7%"}]}]}
